# PubChem BioAssay AID1835 (Johns Hopkins Ion Channel Center, 2009)
# The campaign covered roughly 2,400 compounds. About 750 (31%) were called active.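 The calls were made as follows: active = median signal gain over dofetilide-blocked control wells reaching their mean plus 3 SD, so readout 1 at least 0; inactive = the rest.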 This is one part of the list.
# Biological target: Voltage-gated inwardly rectifying potassium channel KCNH2 (Homo sapiens) (UniProt Q12809)
# Experiment: modulators restoring hERG flux under dofetilide – cell-based, thallium flux, duplicate retest, dofetilide IC70, confirmation (AID 1835)
# Details: hERG cell line, FluxOR thallium flux, dofetilide-blocked; at 10 µM; active compounds read high
# Voltage-gated inwardly rectifying potassium channel KCNH2 (Homo sapiens), sequence (Q12809 whole entry, looked up): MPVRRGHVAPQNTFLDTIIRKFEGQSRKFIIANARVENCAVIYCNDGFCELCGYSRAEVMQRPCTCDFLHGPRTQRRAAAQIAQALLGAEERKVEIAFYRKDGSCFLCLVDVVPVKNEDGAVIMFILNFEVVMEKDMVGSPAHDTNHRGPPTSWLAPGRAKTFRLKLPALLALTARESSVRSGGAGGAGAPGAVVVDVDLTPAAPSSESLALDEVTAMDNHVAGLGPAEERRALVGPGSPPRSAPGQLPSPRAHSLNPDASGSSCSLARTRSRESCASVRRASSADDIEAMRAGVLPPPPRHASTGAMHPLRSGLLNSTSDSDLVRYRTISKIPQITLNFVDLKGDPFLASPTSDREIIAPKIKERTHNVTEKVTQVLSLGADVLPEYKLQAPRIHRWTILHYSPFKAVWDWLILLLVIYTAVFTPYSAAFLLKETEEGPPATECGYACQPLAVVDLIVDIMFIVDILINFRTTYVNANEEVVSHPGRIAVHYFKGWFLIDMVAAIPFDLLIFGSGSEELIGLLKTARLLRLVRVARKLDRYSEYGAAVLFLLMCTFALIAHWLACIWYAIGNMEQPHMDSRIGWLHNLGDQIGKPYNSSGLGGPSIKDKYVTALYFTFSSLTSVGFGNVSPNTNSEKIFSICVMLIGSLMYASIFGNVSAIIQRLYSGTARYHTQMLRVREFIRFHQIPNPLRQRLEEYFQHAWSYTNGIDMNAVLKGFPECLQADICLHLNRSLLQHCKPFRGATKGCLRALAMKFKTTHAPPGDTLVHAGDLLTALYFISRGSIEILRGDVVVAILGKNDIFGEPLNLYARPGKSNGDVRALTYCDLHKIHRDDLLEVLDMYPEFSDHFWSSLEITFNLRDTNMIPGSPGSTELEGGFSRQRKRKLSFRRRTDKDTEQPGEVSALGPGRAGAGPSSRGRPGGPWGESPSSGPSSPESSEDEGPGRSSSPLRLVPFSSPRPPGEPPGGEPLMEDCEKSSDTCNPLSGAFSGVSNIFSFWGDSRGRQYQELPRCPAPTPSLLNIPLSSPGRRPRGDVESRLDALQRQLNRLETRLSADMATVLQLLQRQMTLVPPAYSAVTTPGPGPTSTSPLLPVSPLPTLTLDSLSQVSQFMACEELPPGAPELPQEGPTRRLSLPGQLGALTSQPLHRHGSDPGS
row,Compound,"activity increase over dofetilide control, less the hit threshold"
1,C[n+]1ccccc1/C=C/c1c(F)cccc1F,-2% (inactive)
2,CCN(CC)CCCNC(=O)c1cn(-c2cccc(OC)c2)c(=O)c2ccccc12,-16% (inactive)
3,CC(C)Oc1cc(S(=O)(=O)N2CCCCC2)ccc1N,-18% (inactive)
4,Cn1c(NNC(=O)C(c2ccccc2)c2ccccc2)cc(=O)n(C)c1=O,7% (active)
5,Cc1ccc(Nc2nc(-c3cccs3)cs2)nc1,1% (active)
6,Cc1cc(C)c2nc(NC(=O)CN3C(=O)NC4(CCCC4)C3=O)sc2c1,-10% (inactive)
7,C=CCN(c1ccc(C(=O)NC(C)C)cc1)S(C)(=O)=O,-10% (inactive)
8,CCN1C(=O)/C(=C\c2ccc(-c3cccc(C(=O)OC)c3)o2)SC1=Nc1ccc(C(=O)O)cc1,-3% (inactive)
9,Cc1cc(O)c(/C=N/OCc2ccc(Cl)cc2Cl)c(=O)o1,-4% (inactive)
10,CCCC(=O)n1nc(-c2ccccc2)nc1N,-17% (inactive)
11,COc1cc(C2NC(=O)NC(O)(C(F)(F)F)C2C(C)=O)cc(OC)c1OC (centres undefined),-17% (inactive)
12,Cc1ccc(C(=O)Nc2nc3ccccc3c(=O)s2)cc1,53% (active)
13,COc1ccc(C(=O)NN/C(C)=C/C(=O)c2ccccc2)cc1,-26% (inactive)
14,CC1(C)Cc2c(ccc3ccccc23)C2=C(C(=O)N3CCCC3)C(=O)C(=O)N21,-16% (inactive)
15,CN(CC(=O)Nc1ccc(Cl)cc1)C(=O)c1cccc(S(=O)(=O)NCc2ccccc2)c1,-18% (inactive)
16,Cn1ncc2c(NNC(=O)Cc3ccccc3)ncnc21,-13% (inactive)
17,Cn1c(=O)cc(-c2ccccc2)c2ccccc21,-28% (inactive)
18,CCc1ccc(C(=O)NNC(=O)c2ccc(=O)n(C)n2)cc1,-5% (inactive)
19,COc1ccc2nc(NC(=S)NC(=O)c3ccco3)sc2c1,2% (active)
20,CCOc1ccccc1CNC(=O)CNC(=O)c1cccs1,-24% (inactive)
21,CCOC(=O)c1c(NS(C)(=O)=O)sc2c1CCC(C)C2 (centres undefined),21% (active)
22,CCOC(=S)NC(=O)c1sc2ccccc2c1Cl,40% (active)
23,O=C(NC(=S)NCCC1=CCCCC1)c1ccc(Br)o1,27% (active)
24,O=C(Nc1ncc(Br)s1)C(Cc1ccccc1)n1cccc1 (centres undefined),22% (active)
25,Cc1ccc(-n2c(C)cc(C(=O)CN3CCOCC3)c2C)cc1,-6% (inactive)

row,Compound,"activity increase over dofetilide control, less the hit threshold"
1,O=c1c2cc(Cl)ccc2[nH]c(=S)n1Cc1cccs1,-8% (inactive)
2,O=C(NC(=S)Nc1cccc(Cl)c1N1CCCCC1)c1ccco1,52% (active)
3,Cc1cccc(C(=O)NC(=S)NNC(=O)COc2c(C)cccc2C)c1,-12% (inactive)
4,Cc1ccc(C)n1-n1c(C)nc2scc(-c3ccccc3)c2c1=O,-20% (inactive)
5,COc1ccc(NC(=O)c2cc(S(=O)(=O)N3CCOCC3)ccc2N2CCOCC2)cc1,-16% (inactive)
6,O=C(N1CCOCC1)N1CCC(c2nc(-c3ccc(S(=O)(=O)N4CCOCC4)cc3)no2)CC1,-12% (inactive)
7,Cc1c(/C=C2\SC(=O)N(CC(=O)Nc3ccc4c(c3)OCO4)C2=O)c2ccccc2n1C,-11% (inactive)
8,COC(=O)C1CN(C(=O)COc2ccc(C)c(C)c2)c2ccccc2O1 (centres undefined),-11% (inactive)
9,CCOC(=O)c1sc(NC(=S)NC(=O)c2cccc(OC)c2)nc1C,7% (active)
10,O=C(NC(=S)Nc1ccc(C(F)(F)F)cc1)c1csnn1,60% (active)
11,Cc1cc(SC#N)cc(C)c1NC(=O)CCl,-1% (inactive)
12,CSc1nc2c(c(=O)[nH]1)C(c1ccc(Br)cc1)CC(=O)N2 (centres undefined),25% (active)
13,CCN(CC)C(=O)CN1C(=O)C2CC=C(Cl)CC2C1=O (centres undefined),-15% (inactive)
14,Cc1nnc2c(SC(C)C)nc3ccccc3n12,-19% (inactive)
15,CCOc1cc(/C=C2/C(=O)ON=C2C)ccc1O,-22% (inactive)
16,Cc1[nH]c(=S)c(C#N)c(C)c1Cc1ccc(Cl)cc1Cl,-12% (inactive)
17,O=C(NCCCN1CCCC1=O)c1ccc(OC(F)(F)F)cc1,-18% (inactive)
18,Cc1[nH]n2c(=O)cc(C(C)C)nc2c1-c1ccccc1,-6% (inactive)
19,CCOC(=O)CC(=O)CSc1nc2c(C)c(C)ccc2cc1C,-7% (inactive)
20,CC1CCc2c(sc3[nH]c(=S)n(C)c(=O)c23)C1 (centres undefined),82% (active)
21,COc1cccc(C(=O)NNC(=O)C(=O)Nc2cccc(Cl)c2C)c1,50% (active)
22,COc1ccc(-c2cnn(C3CCS(=O)(=O)C3)c2N)cc1 (centres undefined),-23% (inactive)
23,CC(C)C(O)(C#CCN1CCCC1)c1ccccc1 (centres undefined),-16% (inactive)
24,CCOC(=O)c1nnn(CC(=O)Nc2ccccc2OC)c1C(=O)OCC,-3% (inactive)
25,COc1cc(S(=O)(=O)NCC2COCCO2)ccc1-n1cnnn1 (centres undefined),-17% (inactive)

row,Compound,"activity increase over dofetilide control, less the hit threshold"
1,N#Cc1ccc(-c2nc3cc(Cl)ccc3c(=O)n2O)cc1,-4% (inactive)
2,O=C(/C=C/c1ccccc1Cl)c1ccccc(=O)c1O,13% (active)
3,COCCN1C(=O)C(=O)/C(=C(/O)c2ccc(S(=O)(=O)N3CCOCC3)cc2)C1c1ccc(OC)c(OC)c1 (centres undefined),-17% (inactive)
4,O=C(O)/C=C/c1cn(-c2ccccc2)nc1-c1ccc(-c2ccc([N+](=O)[O-])cc2)o1,27% (active)
5,CSc1ccc(C2NN=C(c3ccccc3)S2)cc1 (centres undefined),-11% (inactive)
6,O=C1NC(=O)C2(COC(c3cccc([N+](=O)[O-])c3)OC2)S1 (centres undefined),-12% (inactive)
7,ON/C=N/C(=S)Nc1ncc(C(F)(F)F)cc1Cl,22% (active)
8,COc1cc(/C=C/C(=O)O)ccc1OS(=O)(=O)c1cc(C)ccc1C,-26% (inactive)
9,Cc1ccc(NC(=S)NC(=O)c2ccc(-c3ccccc3)cc2)cc1,-2% (inactive)
10,O=C(N/N=C/c1ccc(-c2ccccc2)o1)c1ccccc1O,-1% (inactive)
11,O=C(NC(=S)Nc1ccccc1)c1ccc(Br)o1,5% (active)
12,CCNC(=O)NC1c2ccccc2CSc2ccccc21 (centres undefined),-19% (inactive)
13,Cc1ccc2c(Cl)cc(Cl)c(OCC(=O)NC3CCS(=O)(=O)C3)c2n1 (centres undefined),-15% (inactive)
14,Cc1ccc(O)c(C(=O)CC(=O)c2ccccc2Cl)c1,-2% (inactive)
15,COc1ccc(-c2cc(C(=O)Nc3ccccc3SC)no2)cc1,-2% (inactive)
16,CCc1nc2sc3c(c2c(=S)[nH]1)CC(C)(C)OC3,-8% (inactive)
17,COc1ccc2c(C(=O)CN3CCN(c4ccccc4)CC3)c[nH]c2c1,-10% (inactive)
18,Cc1ccc(C(C)NC(=O)c2ccc3c(c2)OCO3)cc1C (centres undefined),0% (inactive)
19,CCOc1cccc(Nc2cc3n(c(=O)n2)CCc2cc(OC)c(OC)cc2-3)c1,-22% (inactive)
20,COC(=O)C1CCCN1C(=O)COc1ccc(Cl)cc1Br (centres undefined),-7% (inactive)
21,CC(/C=C1\SC(=S)N(NS(=O)(=O)c2ccc(C)cc2)C1=O)=C\c1ccccc1,7% (active)
22,CCCCN(C(=O)CC1CCCC1)c1c(N)n(CC(C)C)c(=O)[nH]c1=O,-4% (inactive)
23,CCOC(=O)c1cnc(-n2nc(C)cc2C)nc1NNc1nc(-c2ccccc2)cc(-c2ccccc2)n1,-12% (inactive)
24,Cc1ccc(Nc2nc(C)cs2)cc1,-16% (inactive)
25,O=C(COc1ccc(Cl)cc1Cl)Nc1cccnc1,-2% (inactive)

row,Compound,"activity increase over dofetilide control, less the hit threshold"
1,O=C1c2ccccc2C(=O)N1Cc1cc(-c2ccccc2Cl)no1,-7% (inactive)
2,CCOCCOCN(C#N)c1nc(OC)nc(N(C)C)n1,-22% (inactive)
3,CCCCC(=O)Nc1ccc(NCc2ccc(C)s2)cc1,14% (active)
4,CCC1CCCCN1C(=S)NC(=O)c1cccc([N+](=O)[O-])c1 (centres undefined),36% (active)
5,Fc1cccc2sc(Nc3nnc(-c4ccccc4)o3)nc12,59% (active)
6,CC(=O)N1C(=O)/C(=C2\SC(=S)N(NC(=O)c3ccc(O)cc3)C2=O)c2ccccc21,-3% (inactive)
7,Cc1ccc(C)c(NC(=O)CCN2C(=O)[C@@H]3Cc4ccccc4CN3C2=O)c1,-17% (inactive)
8,Cc1cc(C)cc(-n2c(C)cc(/C=N/NC(=O)CN(c3c(C)cccc3C)S(C)(=O)=O)c2C)c1,-1% (inactive)
9,CC(C)(C)NS(=O)(=O)c1ccc(NC(=O)c2cc(-c3ccccc3)nc3ccccc23)cc1,-11% (inactive)
10,CCc1nnc(NC(=O)CSc2nc(-c3ccccc3)cc(-c3ccc(OC)cc3)c2C#N)s1,11% (active)
11,COC(=O)Cn1c(=O)c(=O)n(CC(=O)OC)c2ccccc21,-15% (inactive)
12,COc1ccc(S(=O)(=O)n2nc(C)c(S(=O)(=O)N3CCOCC3)c2C)cc1OC,-10% (inactive)
13,CC(=O)/C=C1/C(=O)Nc2ccccc21,-39% (inactive)
14,O=C(c1ccc(Cl)c(S(=O)(=O)N2CCCC2)c1)N1CCN(c2ccccc2F)CC1,-1% (inactive)
15,CCCN(CC1CC1)C(=S)Nc1ccccc1F,-7% (inactive)
16,Cc1cccc(C(=O)NC(=S)NNC(=O)c2ccc(Cl)cc2)c1,-10% (inactive)
17,Cc1ccc(C(=O)NC(=S)N(C)Cc2ccccc2)cc1,-3% (inactive)
18,Cc1ccc(N=Cc2cc(Cl)cc(Cl)c2O)nc1,3% (active)
19,CC(C)C(NC(=O)c1ccccc1)C(=O)N/N=C\c1ccco1 (centres undefined),-17% (inactive)
20,CC(C)N(Cc1ccccc1)C(=S)NC(=O)C1(C)CC1(Cl)Cl (centres undefined),35% (active)
21,O=C(CC(=O)c1ccccc1O)c1cccc(F)c1,-6% (inactive)
22,O=C(O)c1ccccc1NC(=O)c1cc2ccccc2oc1=O,10% (active)
23,COc1cccc(-n2nc(C(=O)O)c3ccccc3c2=O)c1,11% (active)
24,c1ccc(CCCNc2ncnc3nc[nH]c23)cc1,11% (active)
